In PubChem BioAssay (NCATS):
Records with an inconclusive call do not appear. Where a call stands in place of a potency, no number is given. The source made the active and inactive calls. Unless noted, the call rests on the fitted dose curve; in most records, active means well fitted curve in the direction sought with a large enough effect; inconclusive means small, poorly fitted or top-dose-only effect, or another doubt; inactive means no such curve, though single readings can be large; an effect the other way counts as inactive or inconclusive.

Legend:
[1] = Validation of Assay for Modulators of Lamin A Splicing (AID 1459; active means well fitted curve in the direction sought with a large enough effect in the signal ratio; the % refers to the signal ratio;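 further: cells exposed to compound for two days before reading; ratio rise marks activators and ratio drop marks inhibitors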)
Outline: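 S3 HeLa stably expressing lamin A-EGFP splicing minigene and DsRed2, 600 cells/well in Opti-MEM with 2% FBS, treated 48 h at 37C; laser-scanning cytometry gives GFP/RFP total intensity ratio; ancitabine positive control, 0.5% DMSO vehicle.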

[2] = qHTS Assay for Lipid Storage Modulators (AID 1519; calls by dose curve); details: Drosophila S3 cells, BODIPY lipid droplet/cell ratio, laser cytometry, cells loaded with oleic acid; for activity change, negative = inhibition: at 57.5 µM (top of the series)
Outline: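 Cells seeded at 5,000 per well were treated with compounds over a concentration series and loaded with oleic acid (400 uM, as added). Lipid droplet fluorescence (488 nm excitation, 500-530 nm channel) was read by laser-scanning cytometry and normalized to 20 uM Triacsin C.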

[3] = target: DNA repair nuclease/redox regulator APEX1 (Homo sapiens) (UniProt P27695); test: qHTS Validation Assay for Inhibitors of the Human Apurinic/apyrimidinic Endonuclease 1 (APE1) (AID 1705;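 further: TAMRA fluorescence gain over two minutes as APE1 cuts a quenched THF abasic duplex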)
DNA repair nuclease/redox regulator APEX1 (Homo sapiens), sequence (P27695 whole entry, looked up): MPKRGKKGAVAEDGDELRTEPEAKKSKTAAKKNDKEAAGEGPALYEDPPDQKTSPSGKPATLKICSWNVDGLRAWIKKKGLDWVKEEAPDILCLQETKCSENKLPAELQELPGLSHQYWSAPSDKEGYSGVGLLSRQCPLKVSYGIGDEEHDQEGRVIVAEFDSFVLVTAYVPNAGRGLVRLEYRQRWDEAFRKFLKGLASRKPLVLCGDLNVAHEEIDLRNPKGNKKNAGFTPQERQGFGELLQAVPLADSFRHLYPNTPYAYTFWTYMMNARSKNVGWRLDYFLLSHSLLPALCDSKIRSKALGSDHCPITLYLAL
Outline: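 Fluorogenic double-stranded THF abasic-site substrate (5'-TAMRA/3'-BHQ-2), 50 nM final. Enzyme preincubated with compound 15 min at room temperature, then substrate added. Kinetic fluorescence (ex 525/em 598 nm) read three times at 60 s intervals; activity taken as third-minus-first read difference.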

[4] = Counterscreen for APE1 Inhibitors: Fluorescent Dye Displacement Validation Assay (AID 1707)
Outline: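 Compounds are scored by their ability to displace Thiazole Orange (250 nM) from a 50 nM TAMRA-tagged duplex bearing a tetrahydrofuran abasic site. Buffer is 50 mM Tris-HCl pH7.5, 50mM NaCl, 2 mM MgCl2, 0.01% Tween-20.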

[5] = target: Endonuclease 4 (Escherichia coli (strain K12)) (UniProt P0A6C1); test: Counterscreen for APE1 Inhibitors: qHTS Validation Assay for Inhibitors of Endonuclease IV (AID 1708)
Outline: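 Concentration-response counterscreen run identically to the APE1 assay: 15 min room-temperature preincubation of 2 nM enzyme with compound, reaction started with 50 nM quenched abasic DNA, progress taken from kinetic fluorescence.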

[6] = qHTS for differential inhibitors of proliferation of Plasmodium falciparum line Dd2 (AID 1882); details: Potency: Plasmodium falciparum Dd2 proliferation inhibition; further: nearly all actives have a fitted effect of over 65% in size; further: potency means the concentration at half of the fitted maximal effect
Outline: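 Dd2-infected erythrocytes (0.3% parasitemia, 2.5% hematocrit final) incubated with compound 72 h at 37 C, 5% CO2; lysed with saponin/Triton buffer containing SYBR Green I, incubated overnight in the dark, then read by fluorescence (485/535 nm). Normalized to 0.29 uM artemisinin and DMSO.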

[7] = target: Ferritin light chain (Equus caballus) (UniProt P02791); test: qHTS Validation Assay for Identification of Novel General Anesthetics (AID 2323)
Ferritin light chain (Equus caballus), sequence (P02791 2-175 limits assumed): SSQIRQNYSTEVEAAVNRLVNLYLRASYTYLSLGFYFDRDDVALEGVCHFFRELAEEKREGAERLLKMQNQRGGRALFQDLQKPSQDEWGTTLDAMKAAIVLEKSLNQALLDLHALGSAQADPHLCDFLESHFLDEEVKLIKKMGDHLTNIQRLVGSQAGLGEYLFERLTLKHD
Outline: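 Horse-spleen apoferritin (10 uM) in PBS with 50% saturated 1-aminoanthracene; compounds pin-transferred, 10 min at room temperature. Fluorescence read at 380/535 nm, normalized to free 1-AMA and 1-AMA/apoferritin values; four-parameter Hill fit.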

[8] = Validation screen for small molecules that induce DNA re-replication in MCF 10A normal breast cells (AID 463097); further: nearly all actives have a fitted effect of over 60% in size
Outline: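 MCF 10A cells exposed to compound 48 hr at 37 C, 5% CO2, then Hoechst-stained 40 min. Laser-scanning imaging of nuclear DNA content (405 nm ex, 500-530 nm em); re-replication scored as rise in nuclei with elevated fluorescence intensity.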

[9] = Quantitative high throughput screen for delayed death inhibitors of the malarial parasite plastid, 96 hour incubation (AID 488745); further: nearly all actives have a fitted effect of over 70% in size; further: potency means the concentration at half of the fitted maximal effect
Outline: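 Luciferase-expressing P. falciparum in erythrocytes (2% hematocrit, 0.1% parasitemia) incubated with compound for 96 h at 37 C, 5% CO2, in RPMI 1640 with 0.5% Albumax. Growth inhibition read as decreased luminescence.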

[10] = Quantitative high throughput screen for delayed death inhibitors of the malarial parasite plastid, 48 hour incubation (AID 488752); further: nearly all actives have a fitted effect of over 65% in size
Outline: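 Erythrocytes infected with firefly luciferase-expressing P. falciparum (2% hematocrit, 0.1% parasitemia) cultured with compound for 48 h at 37 C, 5% CO2, in RPMI 1640/0.5% Albumax. Growth inhibition read as loss of luminescence.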

[11] = target: M-phase phosphoprotein 8 (Homo sapiens) (UniProt Q99549); test: qHTS Validation Assay for Inhibitors for MPP8 Chromodomain Interactions with Methylated Histone Tails (AID 488949); further: top concentration of the series differs between compounds; nearly all actives have a fitted effect of over 55% in size
M-phase phosphoprotein 8 (Homo sapiens), sequence (Q99549 whole entry, looked up): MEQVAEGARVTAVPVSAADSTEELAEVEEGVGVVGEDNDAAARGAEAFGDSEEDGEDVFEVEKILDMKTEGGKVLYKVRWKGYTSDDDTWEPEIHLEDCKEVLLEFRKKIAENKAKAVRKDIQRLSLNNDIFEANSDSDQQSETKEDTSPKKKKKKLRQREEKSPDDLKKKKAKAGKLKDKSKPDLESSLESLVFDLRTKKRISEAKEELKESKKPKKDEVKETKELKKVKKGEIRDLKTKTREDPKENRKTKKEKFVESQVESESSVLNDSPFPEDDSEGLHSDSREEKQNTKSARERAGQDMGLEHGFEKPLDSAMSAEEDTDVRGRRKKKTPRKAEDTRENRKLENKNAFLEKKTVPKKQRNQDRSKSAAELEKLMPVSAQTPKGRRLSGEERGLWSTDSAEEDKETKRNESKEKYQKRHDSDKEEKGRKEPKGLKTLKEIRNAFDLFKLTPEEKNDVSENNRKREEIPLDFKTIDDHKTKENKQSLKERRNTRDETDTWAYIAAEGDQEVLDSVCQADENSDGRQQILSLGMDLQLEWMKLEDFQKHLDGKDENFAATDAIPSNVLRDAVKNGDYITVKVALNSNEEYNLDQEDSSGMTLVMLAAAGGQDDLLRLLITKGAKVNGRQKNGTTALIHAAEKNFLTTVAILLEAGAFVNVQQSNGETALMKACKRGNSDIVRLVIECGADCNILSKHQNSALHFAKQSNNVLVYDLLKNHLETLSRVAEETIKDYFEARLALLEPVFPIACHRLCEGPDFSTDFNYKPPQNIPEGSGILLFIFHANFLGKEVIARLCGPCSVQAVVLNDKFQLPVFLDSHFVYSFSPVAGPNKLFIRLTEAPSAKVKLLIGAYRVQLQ
Outline: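 MPP8 (50 nM) was pre-bound to 50 nM biotinylated H3(1-18)K9me3 peptide in PBS pH 7.4 with 0.01% Tween-20. Compounds were then added for 30 min at room temperature, and complex disruption was read by AlphaScreen with streptavidin donor and nickel-chelate acceptor beads.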

[12] = target: Thyrotropin receptor (Homo sapiens) (UniProt P16473); test: qHTS Assay for Antagonists of the Thyroid Stimulating Hormone Receptor (AID 488980)
Thyrotropin receptor (Homo sapiens), sequence (P16473 whole entry, looked up): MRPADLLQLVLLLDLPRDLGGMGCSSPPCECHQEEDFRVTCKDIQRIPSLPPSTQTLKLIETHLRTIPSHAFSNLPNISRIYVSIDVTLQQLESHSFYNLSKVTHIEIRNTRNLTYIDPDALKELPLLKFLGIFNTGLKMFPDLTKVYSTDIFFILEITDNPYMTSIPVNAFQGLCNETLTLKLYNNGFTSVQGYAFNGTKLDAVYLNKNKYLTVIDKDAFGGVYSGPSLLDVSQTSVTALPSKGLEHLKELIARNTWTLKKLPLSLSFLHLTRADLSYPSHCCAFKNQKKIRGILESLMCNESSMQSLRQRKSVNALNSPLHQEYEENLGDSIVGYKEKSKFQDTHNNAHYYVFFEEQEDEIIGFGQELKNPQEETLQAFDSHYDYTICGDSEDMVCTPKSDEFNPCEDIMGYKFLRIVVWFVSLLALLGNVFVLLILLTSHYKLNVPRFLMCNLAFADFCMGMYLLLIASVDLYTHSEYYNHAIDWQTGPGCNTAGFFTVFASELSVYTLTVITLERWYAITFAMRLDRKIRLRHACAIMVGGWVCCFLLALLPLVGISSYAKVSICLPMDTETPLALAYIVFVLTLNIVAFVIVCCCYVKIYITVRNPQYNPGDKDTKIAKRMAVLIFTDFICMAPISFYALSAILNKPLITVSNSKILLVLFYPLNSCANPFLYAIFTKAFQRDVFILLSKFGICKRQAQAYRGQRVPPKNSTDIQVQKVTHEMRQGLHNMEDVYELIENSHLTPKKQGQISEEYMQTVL
Outline: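 TSHR-transfected HEK293 cells (2000/well) in HEPES-buffered HBSS with 70 uM RO 20-1724 were stimulated with 4 nM TSH (EC80, final) in the presence of compound. cAMP was measured by HTRF competition after lysis and 30 min at RT.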

[13] = target: Thyrotropin-releasing hormone receptor (Homo sapiens) (UniProt P34981); test: qHTS for Small Molecule Agonists and Allosteric Enhancers of Human TRH Receptor: Validation Screen for Agonists (AID 493127;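 active means calcium activation more than 3 SD above the typical response in the agonist read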); details: TRH receptor agonist cell assay; at 2 µM; stronger effect = higher value
Thyrotropin-releasing hormone receptor (Homo sapiens), sequence (P34981 whole entry, looked up): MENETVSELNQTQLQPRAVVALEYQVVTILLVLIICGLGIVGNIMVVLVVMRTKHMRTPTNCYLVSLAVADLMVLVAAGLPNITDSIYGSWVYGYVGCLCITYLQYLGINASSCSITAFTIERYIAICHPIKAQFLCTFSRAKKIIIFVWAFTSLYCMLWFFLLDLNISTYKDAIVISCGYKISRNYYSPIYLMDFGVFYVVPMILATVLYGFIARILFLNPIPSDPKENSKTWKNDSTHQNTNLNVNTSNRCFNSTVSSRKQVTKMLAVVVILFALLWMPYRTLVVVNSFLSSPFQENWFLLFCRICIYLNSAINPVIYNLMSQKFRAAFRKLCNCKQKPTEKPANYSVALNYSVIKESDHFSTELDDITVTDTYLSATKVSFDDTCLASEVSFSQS
Outline: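 TRHR cells loaded with fluo-8 calcium dye; FDSS kinetic fluorescence (Ex 480/Em 530) read at 1 s/cycle after 23 nL compound addition. Agonist-mode calcium response recorded before the 10 nM TRH (EC20) addition.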

[14] = target: Galactokinase (Homo sapiens) (UniProt P51570); test: qHTS Validation Assay for Inhibitors of Human Galactokinase (GALK) (AID 493189)
Galactokinase (Homo sapiens), sequence (P51570 whole entry, looked up): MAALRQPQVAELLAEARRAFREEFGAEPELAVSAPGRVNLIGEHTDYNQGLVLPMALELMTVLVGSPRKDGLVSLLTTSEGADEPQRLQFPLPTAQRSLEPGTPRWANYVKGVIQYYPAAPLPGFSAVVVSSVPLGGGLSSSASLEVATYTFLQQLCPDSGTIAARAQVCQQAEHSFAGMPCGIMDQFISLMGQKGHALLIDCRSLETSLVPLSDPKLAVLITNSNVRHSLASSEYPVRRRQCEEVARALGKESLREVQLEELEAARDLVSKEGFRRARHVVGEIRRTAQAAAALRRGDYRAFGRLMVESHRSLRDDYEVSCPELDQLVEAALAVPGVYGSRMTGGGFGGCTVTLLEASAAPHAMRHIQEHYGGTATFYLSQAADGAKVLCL
Outline: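 GALK (5 nM) with 35 uM ATP and 100 uM galactose in HEPES pH 8.0 with MgCl2, NaCl, DTT and BSA. Reaction ran 1 h at room temperature. Residual ATP read by Kinase-Glo Plus luminescence.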

[15] = Validation screen for small molecules that induce DNA re-replication in SW480 colon adenocarcinoma cells (AID 504364)
Outline: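 SW480 cells (250/well) exposed 48 h at 37 C, 5% CO2, then Hoechst-stained 40 min. Nuclear DNA content imaged by fluorescence scanning (405 nm excitation, 500-530 nm emission); re-replication scored as increased nuclei with elevated intensity.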

[16] = target: Voltage-gated inwardly rectifying potassium channel KCNH2 (Homo sapiens) (UniProt Q12809); test: qHTS Assay for Small Molecule Inhibitors of the Human hERG Channel Activity (AID 588834);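 further: top concentration of the series differs between compounds; lower thallium flux fluorescence means stronger hERG block; nearly all actives have a fitted effect of over 50% in size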
Voltage-gated inwardly rectifying potassium channel KCNH2 (Homo sapiens), sequence (Q12809 whole entry, looked up): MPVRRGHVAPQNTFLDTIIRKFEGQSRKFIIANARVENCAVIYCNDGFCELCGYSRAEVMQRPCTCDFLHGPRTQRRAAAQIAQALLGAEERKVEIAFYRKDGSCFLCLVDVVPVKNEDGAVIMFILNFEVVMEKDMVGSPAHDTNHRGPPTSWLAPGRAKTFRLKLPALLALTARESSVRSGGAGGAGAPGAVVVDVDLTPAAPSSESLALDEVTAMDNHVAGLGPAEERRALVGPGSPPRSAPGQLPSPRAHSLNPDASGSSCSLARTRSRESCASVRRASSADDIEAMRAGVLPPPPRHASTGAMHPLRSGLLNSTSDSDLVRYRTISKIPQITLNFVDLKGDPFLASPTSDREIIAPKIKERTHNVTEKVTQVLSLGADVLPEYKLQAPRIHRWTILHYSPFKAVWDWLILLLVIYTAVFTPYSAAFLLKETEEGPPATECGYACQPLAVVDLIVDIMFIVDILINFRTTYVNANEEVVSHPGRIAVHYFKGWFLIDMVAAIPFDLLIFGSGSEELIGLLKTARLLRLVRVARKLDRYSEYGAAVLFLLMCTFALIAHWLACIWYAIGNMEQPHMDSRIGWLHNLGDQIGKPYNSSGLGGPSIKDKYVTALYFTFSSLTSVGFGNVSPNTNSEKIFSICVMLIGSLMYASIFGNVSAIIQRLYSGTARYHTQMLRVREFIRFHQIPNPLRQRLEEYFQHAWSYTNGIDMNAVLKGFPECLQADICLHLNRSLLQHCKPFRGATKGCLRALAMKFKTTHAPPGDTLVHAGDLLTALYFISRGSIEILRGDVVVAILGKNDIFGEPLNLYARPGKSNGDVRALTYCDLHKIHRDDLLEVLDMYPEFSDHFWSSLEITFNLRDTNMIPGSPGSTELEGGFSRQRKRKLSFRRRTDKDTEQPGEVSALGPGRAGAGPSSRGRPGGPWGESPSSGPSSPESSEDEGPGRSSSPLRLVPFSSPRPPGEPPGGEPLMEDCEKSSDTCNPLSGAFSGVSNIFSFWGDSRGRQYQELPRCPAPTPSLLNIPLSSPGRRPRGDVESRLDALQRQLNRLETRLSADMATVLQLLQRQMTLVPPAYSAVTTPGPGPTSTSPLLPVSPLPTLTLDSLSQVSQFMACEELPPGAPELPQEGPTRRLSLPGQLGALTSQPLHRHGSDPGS
Outline: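 U2OS cells BacMam-transduced with hERG, 2000 cells/well, compound ~10 min at 37 °C before stimulation buffer. FluxOR thallium flux fluorescence read kinetically on FDSS; decrease indicates block; AC50 from Hill fits.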

[17] = qHTS for differential inhibitors of proliferation of Plasmodium falciparum line 3D7 (AID 1876); further: potency means the concentration at half of the fitted maximal effect
[18] = qHTS for differential inhibitors of proliferation of Plasmodium falciparum line D10 (AID 1877);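 further: parasites grown with compound for 72 h before DNA staining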; further: potency means the concentration at half of the fitted maximal effect
[19] = qHTS for differential inhibitors of proliferation of Plasmodium falciparum line HB3 (AID 1886); details: Potency: Plasmodium falciparum HB3 proliferation inhibition;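 further: parasites grown with compound for 72 h before SYBR Green readout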; further: potency means the concentration at half of the fitted maximal effect
[20] = target: Transient receptor potential cation channel subfamily V member 1 (Homo sapiens) (UniProt Q8NER1); test: HTS Assay for Compounds that Act as Enhancers of the Vanilloid Receptor 1 (AID 488979)
Transient receptor potential cation channel subfamily V member 1 (Homo sapiens), sequence (Q8NER1 whole entry, looked up): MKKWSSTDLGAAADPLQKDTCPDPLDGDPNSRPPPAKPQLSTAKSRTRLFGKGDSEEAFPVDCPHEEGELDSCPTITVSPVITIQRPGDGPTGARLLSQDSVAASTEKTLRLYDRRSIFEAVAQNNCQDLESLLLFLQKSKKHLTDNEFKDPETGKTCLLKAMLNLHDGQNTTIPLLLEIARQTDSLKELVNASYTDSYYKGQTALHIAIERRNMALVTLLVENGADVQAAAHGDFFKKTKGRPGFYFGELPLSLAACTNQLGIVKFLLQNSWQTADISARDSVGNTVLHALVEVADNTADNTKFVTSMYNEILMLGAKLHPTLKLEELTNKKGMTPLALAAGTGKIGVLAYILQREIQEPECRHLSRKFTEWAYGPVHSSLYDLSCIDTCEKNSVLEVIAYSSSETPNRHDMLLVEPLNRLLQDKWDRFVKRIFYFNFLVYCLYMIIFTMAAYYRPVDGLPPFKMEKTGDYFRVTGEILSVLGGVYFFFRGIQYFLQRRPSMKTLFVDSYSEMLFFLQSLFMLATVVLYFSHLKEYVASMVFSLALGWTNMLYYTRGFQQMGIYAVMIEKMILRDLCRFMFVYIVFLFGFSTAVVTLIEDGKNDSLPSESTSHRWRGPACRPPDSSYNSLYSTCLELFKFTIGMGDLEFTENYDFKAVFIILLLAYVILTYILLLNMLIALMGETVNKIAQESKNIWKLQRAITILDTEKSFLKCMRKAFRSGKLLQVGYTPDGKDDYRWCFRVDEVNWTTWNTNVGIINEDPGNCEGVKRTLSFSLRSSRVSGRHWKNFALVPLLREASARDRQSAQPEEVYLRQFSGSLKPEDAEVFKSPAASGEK
Outline: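 TRPV1-expressing cells loaded with Fluo-8 calcium dye; compounds added and calcium influx read kinetically for 3 min (agonist phase), then capsaicin at EC20 added and read 2 min more for enhancement. Fluorescence ex 480/em 520 nm.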

[21] = measured here: cell count channel max response
[22] = measured here: lipid channel max response

## CNC(=O)[C@H]1O[C@@H](n2cnc3c(NCc4cccc(I)c4)ncnc32)[C@H](O)[C@H]1O
[1]
  outcome: inactive
[2]
  activity change, negative = inhibition: 1.11% (inactive)
[2]; [21]
  max response: 54.7%
[2]; [22]
  max response: 56.8%
[3]
  Potency: inactive
[4]
  Potency: inactive
[5]
  outcome: inactive
[6]
  Potency: inactive
[7]
  outcome: inactive
[8]
  outcome: inactive
[9]
  Potency: inactive
[10]
  Potency: inactive
[11]
  Potency: inactive
[12]
  outcome: inactive
[13]
  activation: 1.38% (inactive)
[14]
  outcome: inactive
[15]
  outcome: inactive
[16]
  Potency: inactive

## OC[C@H]1O[C@@H](n2cnc3c(NCCc4ccccc4)ncnc32)[C@H](O)[C@H]1O
[1]
  outcome: inactive
[2]
  activity change, negative = inhibition: -0.874% (inactive)
[2]; [21]
  max response: -25.2%
[2]; [22]
  max response: -26.1%
[3]
  Potency: inactive
[4]
  Potency: inactive
[5]
  outcome: inactive
[17]
  Potency: inactive
[18]
  Potency: inactive
[6]
  Potency: inactive
[19]
  Potency: inactive
[7]
  outcome: inactive
[8]
  outcome: inactive
[9]
  Potency: inactive
[10]
  Potency: inactive
[11]
  Potency: inactive
[20]
  outcome: inactive
[12]
  outcome: inactive
[13]
  activation: -0.5% (inactive)
[14]
  outcome: inactive
[15]
  outcome: inactive
[16]
  Potency: inactive

## CN1C2CC(OC(=O)C(CO)c3ccccc3)CC1C1OC12 (centres undefined)
[1]
  outcome: inactive
[3]
  Potency: inactive
[4]
  Potency: inactive
[17]
  Potency: inactive
[18]
  Potency: inactive
[6]
  Potency: inactive
[19]
  Potency: inactive
[8]
  outcome: inactive
[9]
  Potency: inactive
[10]
  Potency: inactive
[12]
  outcome: inactive
[14]
  outcome: inactive
[15]
  outcome: inactive

## N=C(N)SCCc1cccc(CCSC(=N)N)c1
[1]
  outcome: inactive
[2]
  activity change, negative = inhibition: 1.43% (inactive)
[2]; [21]
  max response: -17.4%
[2]; [22]
  max response: -13.1%
[3]
  Potency: inactive
[4]
  Potency: inactive
[5]
  outcome: inactive
[17]
  Potency: 3.16 µM (active)
[18]
  Potency: 10 µM (active)
[6]
  Potency: 7.08 µM (active)
[19]
  Potency: 8.91 µM (active)
[7]
  outcome: inactive
[8]
  outcome: inactive
[9]
  Potency: 13.1 µM (active)
[11]
  Potency: inactive
[20]
  outcome: inactive
[12]
  outcome: inactive
[13]
  activation: 0.562% (inactive)
[14]
  outcome: inactive
[15]
  outcome: inactive

## Nc1nc(SCc2ccc([N+](=O)[O-])cc2)c2ncn([C@@H]3O[C@H](CO)[C@H](O)[C@H]3O)c2n1
[1]
  outcome: inactive
[2]
  activity change, negative = inhibition: -2% (inactive)
[2]; [21]
  max response: -35.2%
[2]; [22]
  max response: -38%
[3]
  Potency: inactive
[4]
  Potency: inactive
[5]
  outcome: inactive
[18]
  Potency: inactive
[8]
  outcome: inactive
[9]
  Potency: inactive
[10]
  Potency: inactive
[11]
  Potency: inactive
[20]
  outcome: inactive
[12]
  outcome: inactive
[13]
  activation: 0.75% (inactive)
[14]
  outcome: inactive
[15]
  outcome: inactive

## Nc1ncnc2c1ncn2[C@@H]1O[C@H](C(=O)NC2CC2)[C@H](O)[C@H]1O
[1]
  outcome: inactive
[3]
  Potency: inactive
[4]
  Potency: inactive
[5]
  outcome: inactive
[17]
  Potency: inactive
[18]
  Potency: inactive
[6]
  Potency: inactive
[19]
  Potency: inactive
[7]
  outcome: inactive
[8]
  outcome: inactive
[9]
  Potency: inactive
[10]
  Potency: inactive
[11]
  Potency: inactive
[20]
  outcome: inactive
[12]
  outcome: inactive
[13]
  activation: 1.12% (inactive)
[14]
  outcome: inactive
[15]
  outcome: inactive
[16]
  Potency: inactive
